Laboratory results reported in PubChem BioAssay (NCATS).
Where “and” joins values, the source holds several entries; their conditions need not be identical. Identical values can stand only once. Results filed as inconclusive are left out. Calls of active or inactive are those of the source. Unless noted, the call rests on the fitted dose curve; in most records, active means well fitted curve in the direction sought with a large enough effect; inconclusive means small, poorly fitted or top-dose-only effect, or another doubt; inactive means no such curve, though single readings can be large; an effect the other way counts as inactive or inconclusive.

Legend:
[1] = P-glycoprotein substrates identified in KB-3-1 adenocarcinoma cell line, qHTS therapeutic library screen (AID 1346986); further: nearly all actives have a fitted effect of over 60% in size
Procedure, shortened: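 In 1536-well format, 500 cells/well received pinned compound titrations and were incubated 72 h, 5% CO2. Viability was read by CellTiter-Glo; cytotoxic if AC50 < 10 uM and efficacy >50%.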

[2] = P-glycoprotein substrates identified in KB-8-5-11 adenocarcinoma cell line, qHTS therapeutic library screen (AID 1346987); further: nearly all actives have a fitted effect of over 65% in size; further: potency means the concentration at half of the fitted maximal effect; on activity change, negative = cytotoxicity: on the % scale 0 is the no-effect control and ±100 the full control effect
Procedure, shortened: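 Compounds are pinned in dose-response onto KB-8-5-11 cells (500 cells/well, colchicine-free medium) and left 72 h at 37 degree C. CellTiter-Glo luminescence then yields AC50 values.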

[3] = Primary qHTS for inhibitors of nuclear receptor binding SET domain protein 2 (NSD2) in an RCH-ACV wild type WT cells (2C) (AID 1645877); further: nearly all actives have a fitted effect of over 70% in size; further: potency means the concentration at half of the fitted maximal effect
[4] = Primary redox qHTS assay for identification of artifact compounds. (AID 1845223);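 further: 0% = DMSO and 100% = reference compound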
Procedure, shortened: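 Redox-cycling detection via DTT (250 uM final) oxidation coupled to Amplex Red (25 uM)/HRP (250 mU/mL) in HBSS. 15 min preincubation plus 30 min after DTT, room temperature. Ex/Em 525/598 nm; 4-parameter Hill fit against DMSO and 10 uM DA3003.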

NIH3T3 = assay: Cytotoxic Profiling of Annotated Libraries Using Quantitative High-Throughput Screening (AID 1296008); conditions: Five cell lines viability, CellTiter-Glo ATP luminescence, 48-72 h; max response: stronger effect = lower value; further: nearly all actives have a fitted effect of over 60% in size; further: potency means the concentration at half of the fitted maximal effect; on max response: on the % scale 0 is the no-effect control and ±100 the full control effect
Procedure, shortened: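 Cells exposed to compounds for 48 or 72 hr at 37 degrees Celsius. Viability read as ATP-coupled luminescence with CellTiter-Glo after 10 min at room temperature.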

CAOV3 = assay: Primary qHTS to identify gynecologic anti-cancer compounds using libraries of approved drugs and bioactive compounds (AID 1345084); conditions: Gynecologic cancer cell panel viability, ATPlite luminescence, 48 h; series mostly up to 57.5 µM; further: nearly all actives have a fitted effect of over 55% in size; further: potency means the concentration at half of the fitted maximal effect; on activity change, negative = cytotoxicity: on the % scale 0 is the no-effect control and ±100 the full control effect
Procedure, shortened: (§1)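 Cell viability after 48 h drug treatment, ATPlite luminescence readout; five doses.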

JEG-3 = assay: as above; conditions: Gynecologic cancer cell panel viability, ATPlite luminescence, 48 h; series mostly up to 57.5 µM
Procedure, shortened: as §1

SKOV3 = assay: as above; conditions: Gynecologic cancer cell panel viability, ATPlite luminescence, 48 h; series mostly up to 57.5 µM
Procedure, shortened: as §1

[5] = system: Zika virus NS2B-NS3 protease (unlinked complex); assay: Primary screen GU Rhodamine qHTS for Zika virus inhibitors: Unlinked NS2B-NS3 protease assay (AID 1347159); further: on the % scale 0 is the no-effect control and ±100 the full control effect; nearly all actives have a fitted effect of over 60% in size
Procedure, shortened: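 Enzyme 25 nM in Tris-HCl pH 8.0 + 0.01% Tween 20; compounds up to 114 microM, 15 min RT dark; + Rhod110 substrate 1.5 microM; read t0 and 15 min; delta fluorescence → % inhibition → 4-parameter Hill fit.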

HeLa = assay: Primary qHTS to identify gynecologic anti-cancer compounds using libraries of approved drugs and bioactive compounds (AID 1345084); conditions: Gynecologic cancer cell panel viability, ATPlite luminescence, 48 h; series mostly up to 57.5 µM; further: nearly all actives have a fitted effect of over 55% in size; further: potency means the concentration at half of the fitted maximal effect; on activity change, negative = cytotoxicity: on the % scale 0 is the no-effect control and ±100 the full control effect
Procedure, shortened: as §1

[6] = target: Cytochrome P450 2C9 (Homo sapiens) (UniProt P11712); assay: Cytochrome P450 family 2 subfamily C member 9 (CYP2C9) small molecule antagonists: luciferase biochemical (cell-free) qHTS assay (AID 1645842; active means well fitted curve in the direction sought with a large enough effect in the repeat runs; an effect the other way counts as inactive or inconclusive; further: on the % scale 0 is the no-effect control and ±100 the full control effect; nearly all actives have a fitted effect of over 55% in size)
Sequence of Cytochrome P450 2C9 (Homo sapiens) (P11712 whole entry, looked up): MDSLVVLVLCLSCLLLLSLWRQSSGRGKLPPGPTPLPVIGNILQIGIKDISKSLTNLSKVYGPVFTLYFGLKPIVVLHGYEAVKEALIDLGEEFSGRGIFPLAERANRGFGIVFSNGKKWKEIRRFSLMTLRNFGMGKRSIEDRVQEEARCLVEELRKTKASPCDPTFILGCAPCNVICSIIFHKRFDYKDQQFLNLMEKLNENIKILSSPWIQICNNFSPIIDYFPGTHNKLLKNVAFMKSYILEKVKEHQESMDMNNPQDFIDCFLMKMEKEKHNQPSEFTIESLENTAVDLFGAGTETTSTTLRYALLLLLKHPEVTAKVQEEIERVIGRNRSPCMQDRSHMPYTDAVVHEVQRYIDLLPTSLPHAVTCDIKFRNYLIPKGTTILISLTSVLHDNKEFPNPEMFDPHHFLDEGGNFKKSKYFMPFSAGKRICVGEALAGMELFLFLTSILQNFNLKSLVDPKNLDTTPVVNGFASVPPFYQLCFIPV
Procedure, shortened: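 P450-Glo CYP2C9 system: proluciferin substrate with enzyme in mix containing 0.4% BSA, 10 min at room temperature, then NADPH regeneration solution added and incubated 1 h at 37C. Detection reagent stopped reaction; luminescence read after 20 min as RLU.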

CRL-7250 = normal cell line; assay: qHTS assay to identify novel small-molecules to repurpose for Merkel cell carcinoma treatment (AID 1296009); conditions: MCC and control cell lines, CellTiter-Glo viability, 72 h; series mostly up to 92 µM; further: nearly all actives have a fitted effect of over 60% in size
Procedure, shortened: (§2)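 Dose-response viability screen; 72 hr exposure at 37 degree celsius; CellTiter-Glo added, 10 min room temperature, luminescence read; RLUs scaled between no-cell and DMSO wells.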

HACAT = assay: as above; conditions: MCC and control cell lines, CellTiter-Glo viability, 72 h; at 44.8 µM (top of the series) unless noted
Procedure, shortened: as §2

[7] = target: Cytochrome P450 2D6 (Homo sapiens) (UniProt P10635); assay: Cytochrome P450 family 2 subfamily D member 6 (CYP2D6) small molecule antagonists: luciferase biochemical (cell-free) qHTS assay (AID 1645840; active means well fitted curve in the direction sought with a large enough effect in the repeat runs; an effect the other way counts as inactive or inconclusive; further: on the % scale 0 is the no-effect control and ±100 the full control effect; nearly all actives have a fitted effect of over 55% in size)
Sequence of Cytochrome P450 2D6 (Homo sapiens) (P10635 whole entry, looked up): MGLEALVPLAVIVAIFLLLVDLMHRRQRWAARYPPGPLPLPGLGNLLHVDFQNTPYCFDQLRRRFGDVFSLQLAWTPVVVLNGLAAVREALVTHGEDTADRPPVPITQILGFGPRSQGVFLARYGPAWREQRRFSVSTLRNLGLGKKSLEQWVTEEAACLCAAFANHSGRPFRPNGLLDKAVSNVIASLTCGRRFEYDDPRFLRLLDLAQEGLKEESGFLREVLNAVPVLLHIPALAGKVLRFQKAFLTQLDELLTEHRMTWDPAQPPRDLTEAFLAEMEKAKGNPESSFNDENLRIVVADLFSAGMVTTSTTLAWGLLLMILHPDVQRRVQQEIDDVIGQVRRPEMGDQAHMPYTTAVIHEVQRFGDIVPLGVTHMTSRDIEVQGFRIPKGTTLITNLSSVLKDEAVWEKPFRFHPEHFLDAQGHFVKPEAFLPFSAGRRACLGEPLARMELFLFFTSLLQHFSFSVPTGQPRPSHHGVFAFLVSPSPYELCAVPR
Procedure, shortened: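 P450-Glo CYP2D6 system: proluciferin substrate converted by enzyme to luciferin, read by luminescence proportional to activity. Enzyme-substrate mix with compound 10 min at room temperature, then NADPH regeneration 1 h before detection reagent.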

[8] = Cytotoxicity counterscreen for inhibitors of SARS-CoV-2 cell entry (AID 1645845; calls by dose curve; further: on the % scale 0 is the no-effect control and ±100 the full control effect; nearly all actives have a fitted effect of over 50% in size)
Procedure, shortened: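 Counterscreen run in the same HEK293-ACE2 line as the pseudotyped-particle entry assay, without particles. Viability after 48 h at 37 C was read as ATP luminescence, scaled between cell-containing and cell-free wells.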

[9] = qHTS drug screen for cell cycle checkpoint inhibitors in PARPi-resistant BRCA-mutant ovarian cancer cell lines. (AID 1963452; calls by dose curve); conditions: PEO1/OlaR viability, CellTiter-Glo luminescence, 96 h, stronger effect = lower value
Procedure, shortened: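 PEO1, PEO4 and PEO1/OlaR ovarian cancer cells, 600 per well, exposed 96 h at 37C to a dilution series. Viability read by CellTiter-Glo luminescence, normalized to DMSO and empty wells; activity summarized as Z-AUC.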

C=CC(C)(C)c1[nH]c2c(CC=C(C)C)cc(CC=C(C)C)cc2c1C[C@@H]1NC(=O)[C@H](C)NC1=O
inactive: Potency [1] | Potency [2] | Potency [3] | Potency [4] | max response (NIH3T3) 2.77% | Potency (CAOV3) | Potency (JEG-3) | Potency (SKOV3)

CC(=O)OC[C@]12C[C@H](OC(=O)CC(C)C)C(C)=C[C@H]1O[C@@H]1[C@H](O)C[C@@]2(C)[C@]12CO2
active: Potency [2] 709 nM | Potency [3] 317 nM | Potency (NIH3T3) 893 nM | Potency (CAOV3) 4470 nM | Potency (HeLa) 3980 nM
inactive: Potency [5] | Potency [4]

COC1CC(O[C@H]2CC[C@]3(C)C4CC[C@]5(C)[C@@H](C6=CC(=O)OC6)[C@@H](OC(C)=O)C[C@]5(O)C4CC[C@@H]3C2)OC(C)C1O[C@@H]1O[C@H](CO)[C@@H](O)[C@H](O)[C@H]1O (some centres undefined)
inactive: max response (NIH3T3) 4.46%
active: Potency [2] 544 nM | Potency (CAOV3) 1120 nM | Potency (SKOV3) 891 nM

C[C@@H]1C[C@@H](O)[C@]2(O)O[C@@H]3C[C@@]4(C=O)C(CC[C@@H]5C4CC[C@]4(C)[C@@](O)(C6=CC(=O)OC6)CC[C@]54O)C[C@H]3OC2O1 (some centres undefined)
active: Potency [2] 1590 nM
inactive: Potency [4] | max response (NIH3T3) -15.7%

c1cncc(OC[C@@H]2CCN2)c1
inactive: Potency [2] | Potency [5] | Potency [6] | Potency [3] | Potency [4] | max response (NIH3T3) -2.03% | Potency (CAOV3) | Potency (JEG-3) | Potency (SKOV3)

CC(=O)O[C@@H]1[C@@H](O)[C@H]2O[C@@H]3C=C(C)[C@@H](O)C[C@]3(CO)[C@]1(C)[C@]21CO1
inactive: Potency [5] | Potency [4]
active: Potency [2] 904 nM | Potency [3] 358 nM | Potency (NIH3T3) 904 nM | Potency (HeLa) 2510 nM | Potency (SKOV3) 1260 nM

CC1CCCC(=O)CCC/C=C/c2cc(O)cc(O)c2C(=O)O1 (centres undefined)
inactive: Potency [1] | max response (NIH3T3) -2.03% | Potency (CAOV3) | Potency (HeLa) | Potency (JEG-3) | Potency (SKOV3)

C[N@@+]1(CC2CC2)CC[C@]23c4c5ccc(O)c4O[C@H]2C(=O)CC[C@@]3(O)[C@H]1C5
inactive: Potency [1] | Potency [2] | Potency [5] | Potency [3] | Potency [4] | max response (NIH3T3) 2.77% | Potency (CAOV3) | Potency (HeLa) | Potency (JEG-3)

CC(=O)OC[C@]12C[C@H](OC(=O)CC(C)C)C(C)=C[C@H]1O[C@@H]1[C@H](O)[C@@H](O)[C@@]2(C)[C@]12CO2
active: Potency [3] 17.8 nM | Potency (NIH3T3) 100 nM | Potency (HeLa) 158 nM | Potency (JEG-3) 1580 nM
inactive: Potency [5] | Potency [4]

CC[C@H](C)[C@H](NC(=O)[C@H]1CCCCN1C)C(=O)N(COC(=O)CC(C)C)[C@H](C[C@@H](OC(C)=O)c1nc(C(=O)N[C@@H](Cc2ccc(O)cc2)C[C@H](C)C(=O)O)cs1)C(C)C
active: Potency [2] 1.9 nM | Potency [3] 0.3 nM | Potency (NIH3T3) 1.2 nM
inactive: redox activity (% of DA3003) [4] -0.209% [at 1.02 µM] | activity change, negative = cytotoxicity (CAOV3) -2.04% [at 1.28 µM]

CC(=O)O[C@H]1CC[C@@]2(CI)C(=CC[C@@H]3[C@@H]2CC[C@]2(C)C(=O)CC[C@@H]32)C1
inactive: Potency [5] | max response (NIH3T3) 0.959% | Potency (CRL-7250) | outcome (HACAT) | Potency (CAOV3) | Potency (HeLa) | Potency (JEG-3) | Potency (SKOV3)

CC1=CC2OC3[C@H](O)C[C@@](C)([C@]34CO4)[C@@]2(CO)[C@H](O)C1=O (some centres undefined)
inactive: Potency [4] | Potency (JEG-3)
active: Potency [2] 1460 nM | Potency [3] 1830 nM | Potency (NIH3T3) 1300 nM | Potency (HeLa) 25100 nM

Cc1sc2c(c1C)C(c1ccc(Cl)cc1)=N[C@@H](CC(N)=O)c1nnc(C)n1-2
inactive: Potency [5] | Potency [7] | Potency [6] | Potency [8] | Potency [4] | Z-AUC [9] -0.829 and -0.822 | Potency (JEG-3)
active: Potency [3] 51.5 nM and 148 nM | Potency (SKOV3) 891 nM
-0.858 and -0.588: Z-AUC ([9]; measured here: PEO1 parental Z-AUC)
-1.13 and -0.593: Z-AUC ([9]; measured here: PEO4 Z-AUC)
